The nature of test [1]: BSK_3C_VCAM1: BioMAP Diversity Plus: 3C Assay for Vascular cell adhesion molecule 1 (VCAM1) Biomarker Activity (AID 2282999). As to conditions: BioMAP 3C HUVEC, VCAM1 ELISA, cytokine-stimulated; actives raise or lower the signal. In outline: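 Endothelial cells from human umbilical vein are treated with test chemical. At 24 h, VCAM-1 is measured by ELISA, and responses in either direction are fitted relative to DMSO.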
(ELISA stands for enzyme-linked immunosorbent assay.)

Test [2] in a line: BSK_3C_Proliferation: Cell Proliferation Assessment in the BioMAP Diversity Plus: 3C Assay (AID 2283006).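 On AC50: potency may reflect either rise or fall in cell number versus DMSO.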 As to conditions: primary human endothelial cells (HUVEC). In outline:
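Proliferation of human vascular endothelial primary cells after 48 h dosing, quantified as SRB-stained protein at 560 nm relative to DMSO.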

Test [3] can be described thus: BSK_3C_Vis: BioMAP Diversity Plus: 3C Assay for Morphology Visualization (AID 2283025).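 Further: fitted both ways so gain or loss versus DMSO counts.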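 On AC50: light microscopy image of cell morphology used as background control.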 As to conditions: primary human endothelial cells (HUVEC). In short, it runs like this: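 Endothelial cells from human umbilical vein were treated with test chemicals for 24 h and inspected by light microscopy for changes in cell conformation.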
Test [4] in a line: BSK_BE3C_SRB: Viability Assessment in the BioMAP Diversity Plus: BE3C Assay (AID 2283028).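 On AC50: fitted both ways so AC50 may mark signal gain or loss versus DMSO.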 Conditions: primary human bronchial epithelial cells. In outline: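 SRB total-protein staining (0.1%, after TCA fixation) of chemically dosed human bronchial epithelial primary cells at 24 h; DMSO serves as the negative control for bidirectional curve fitting.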
Read-out in test [5]: Thrombomodulin, THBD (gene 7056)
Kind of test: BSK_3C_Thrombomodulin: BioMAP Diversity Plus: 3C Assay for Thrombomodulin Biomarker Activity (AID 2283029). As to conditions: primary human endothelial cells (HUVEC); actives raise or lower the signal. In outline:
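Thrombomodulin ELISA, human primary HUVEC, 24 h post-dose; data fitted in both directions relative to DMSO.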

Read-out in test [6]: Vascular cell adhesion molecule 1 (VCAM1), VCAM1 (gene 7412)
As to the kind of experiment: BSK_4H_VCAM1: BioMAP Diversity Plus: 4H Assay for Vascular cell adhesion molecule 1 (VCAM1) Biomarker Activity (AID 2283033).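 On outcome: cell-surface VCAM-1 protein measured by ELISA.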 As to conditions: primary human endothelial cells (HUVEC); actives raise or lower the signal. In outline:
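Endpoint derived from bidirectional fitting against DMSO controls of VCAM-1 ELISA signal in umbilical vein endothelial cells sampled at 24 h following treatment.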

Read-out in test [7]: Interferon-gamma inducible Protein 10 (IP10), CXCL10 (gene 3627)
Kind of test: BSK_BE3C_IP10: BioMAP Diversity Plus: BE3C Assay for Interferon-gamma inducible Protein 10 (IP10) Biomarker Activity (AID 2283034). Conditions: primary human bronchial epithelial cells; actives raise or lower the signal. In short, it runs like this: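 Using primary human bronchial epithelial cultures, the assay captures IP-10 by ELISA one day (24 h) after exposure. Parallel SRB staining of total protein flags overt cytotoxicity. Fits run bidirectionally relative to DMSO.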

Read-out in test [8]: Urokinase-type plasminogen activator receptor (uPAR), PLAUR (gene 5329)
Kind of test: BSK_BE3C_uPAR: BioMAP Diversity Plus: BE3C Assay for Urokinase-type plasminogen activator receptor (uPAR) Biomarker Activity (AID 2283039).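 Further: uPAR protein level measured by ELISA on the cells; cells exposed to compound for one day before measurement.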 Conditions: primary human bronchial epithelial cells; actives raise or lower the signal. In outline: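 A uPAR ELISA serves as the readout, taken 24 h after treating primary human bronchial epithelial cells. Responses in either direction are fitted against DMSO, which defines baseline activity.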

Read-out in test [9]: Interleukin-6 (IL6), IL6 (gene 3569)
Kind of test: BSK_CASM3C_IL6: BioMAP Diversity Plus: CASM3C Assay for Interleukin-6 (IL6) Biomarker Activity for (AID 2283040). As to conditions: primary human coronary artery smooth muscle cells; actives raise or lower the signal.

Read-out in test [10]: E-selectin (Homo sapiens) (UniProt P16581)
Kind of test: BSK_LPS_Eselectin: BioMAP Diversity Plus: LPS Assay for Eselectin Biomarker Activity (AID 2283077). Conditions: primary human HUVEC with PBMC; actives raise or lower the signal. In outline:
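Dose chemical onto LPS-driven HUVEC/PBMC co-culture; after 24 h, run ELISA for E-selectin; fit up- and down-going responses relative to DMSO control.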

Read-out in test [11]: Interleukin-1 alpha (IL1a), IL1A (gene 3552)
As to the kind of experiment: BSK_LPS_IL1a: BioMAP Diversity Plus: LPS Assay for Interleukin-1 alpha (IL1a) Biomarker Activity (AID 2283080). Conditions: primary human HUVEC with PBMC; actives raise or lower the signal. In short, it runs like this: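 Primary human HUVEC and PBMC co-culture stimulated with LPS is dosed and harvested at 24 h. Both increases and decreases in ELISA-measured IL-1a are scored relative to DMSO.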

The nature of test [12]: BSK_LPS_PGE2: BioMAP Diversity Plus: LPS Assay for Prostaglandin E2 (PGE2) Biomarker Activity (AID 2283082). Conditions: primary human HUVEC with PBMC; actives raise or lower the signal. In short, it runs like this: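 Endpoint derived from bidirectional curve fitting versus DMSO of ELISA-measured PGE2 in LPS-stimulated human primary vascular co-culture (HUVEC with PBMC) harvested at 24 h.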

Read-out in test [13]: Tumor necrosis factor (Homo sapiens) (UniProt P01375)
As to the kind of experiment: BSK_LPS_TNFa: BioMAP Diversity Plus: LPS Assay for Tumour Necrosis Factor alpha (TNFa) Biomarker Activity (AID 2283085). Conditions: primary human HUVEC with PBMC; actives raise or lower the signal. In short, it runs like this:
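Primary human vascular co-culture of HUVEC and PBMC; TNFa ELISA 24 h after treatment, analysed as increase or decrease relative to DMSO control.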

Read-out in test [14]: CD38, CD38 (gene 952)
Kind of test: BSK_SAg_CD38: BioMAP Diversity Plus: SAg Assay for CD38 Biomarker Activity (AID 2283087). Conditions: primary human HUVEC with PBMC; actives raise or lower the signal. In outline:
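Fluorescence ELISA of cell-surface CD38 served as the read-out, with either increase or decrease fitted against DMSO controls. Cells were a human umbilical vein endothelium plus PBMC co-culture under SEB/TSST-1 stimulation, measured 24 h after dosing.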

Read-out in test [15]: CD69, CD69 (gene 969)
As to the kind of experiment: BSK_SAg_CD69: BioMAP Diversity Plus: SAg Assay for CD69 Biomarker Activity (AID 2283089).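 On AC50: cell surface CD69 protein quantified by ELISA with fluorescence detection.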 Conditions: primary human HUVEC with PBMC; actives raise or lower the signal. In short, it runs like this: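 HUVEC co-cultured with PBMC were dosed with chemical, and CD69 was measured by ELISA with fluorescence read-out 24 h later. Bidirectional curve fitting used DMSO as negative control and activity baseline.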

Read-out in test [16]: Monocyte Chemoattractant Protein-1 (MCP1), CCL2 (gene 6347)
As to the kind of experiment: BSK_SAg_MCP1: BioMAP Diversity Plus: SAg Assay for Monocyte Chemoattractant Protein-1 (MCP1) Biomarker Activity (AID 2283090). Conditions: primary human HUVEC with PBMC; actives raise or lower the signal. In short, it runs like this: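 MCP-1 levels in the endothelial–PBMC SAg co-culture were quantified by ELISA at 24 h post-dosing; both increases and decreases versus DMSO scored. Cytotoxicity monitored by SRB total protein in parallel cultures.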

Read-out in test [17]: Monokine induced gamma interferon (MIG), CXCL9 (gene 4283)
Kind of test: BSK_SAg_MIG: BioMAP Diversity Plus: SAg Assay for Monokine induced gamma interferon (MIG) Biomarker Activity (AID 2283092). As to conditions: primary human HUVEC with PBMC; actives raise or lower the signal. In short, it runs like this: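 HUVEC plus human PBMC co-culture, chemicals dosed and MIG (CXCL9) quantified by ELISA at 24 h. Bidirectional curve fitting against DMSO as negative control and baseline, so both gain and loss of signal count as activity.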

Test [18] in a line: BSK_SAg_PBMCCytotoxicity: PBMC Cytotoxicity Assessment in the BioMAP Diversity Plus: SAg Assay (AID 2283093).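 Further: PBMC viability measured as Alamar Blue reduction fluorescence at 546/580 nm; fitted both ways against DMSO so a hit may be loss or gain of signal.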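 On AC50: PBMC superantigen activated with SEB plus TSST-1 one hour after compound addition.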 Conditions: primary human HUVEC with PBMC. In outline:
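Compound added to 75,000 PBMC/well for 1 h; SEB and TSST-1 then added at 20 ng/mL final each; 90 h incubation; Alamar Blue 6 h; read 546/580 nm ex/em. Activity fitted bidirectionally relative to DMSO baseline.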

Test [19] is described as follows: BSK_SAg_Proliferation: Cell Proliferation Assessment in the BioMAP Diversity Plus: SAg Assay (AID 2283095).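 Further: relative cell number as total protein by SRB absorbance in sub-confluent culture.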 Conditions: primary human HUVEC with PBMC. In outline:
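Readout is SRB-stained protein (560 nm) in a primary human HUVEC and PBMC co-culture; sub-confluent cultures are read at 96 h. Activity is fitted bidirectionally using DMSO as baseline.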

Read-out in test [20]: Interleukin-8 (IL8), CXCL8 (gene 3576)
Kind of test: BSK_LPS_IL8: BioMAP Diversity Plus: LPS Assay for Interleukin-8 (IL8) Biomarker Activity (AID 2283078). Conditions: primary human HUVEC with PBMC; actives raise or lower the signal. In outline:
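In this LPS system, chemical-treated human umbilical vein endothelium/PBMC co-cultures were harvested at 24 h for IL-8 ELISA.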

Activity calls are given as the source filed them. How the source made its calls: active means hit-call score of the fitted dose curve at least 0.9, where 1 is the maximum; inactive means score below 0.9.

A word on the AC50: it is the concentration giving half of the maximal activity seen.

Sequence of E-selectin (Homo sapiens) (P16581 whole entry, looked up): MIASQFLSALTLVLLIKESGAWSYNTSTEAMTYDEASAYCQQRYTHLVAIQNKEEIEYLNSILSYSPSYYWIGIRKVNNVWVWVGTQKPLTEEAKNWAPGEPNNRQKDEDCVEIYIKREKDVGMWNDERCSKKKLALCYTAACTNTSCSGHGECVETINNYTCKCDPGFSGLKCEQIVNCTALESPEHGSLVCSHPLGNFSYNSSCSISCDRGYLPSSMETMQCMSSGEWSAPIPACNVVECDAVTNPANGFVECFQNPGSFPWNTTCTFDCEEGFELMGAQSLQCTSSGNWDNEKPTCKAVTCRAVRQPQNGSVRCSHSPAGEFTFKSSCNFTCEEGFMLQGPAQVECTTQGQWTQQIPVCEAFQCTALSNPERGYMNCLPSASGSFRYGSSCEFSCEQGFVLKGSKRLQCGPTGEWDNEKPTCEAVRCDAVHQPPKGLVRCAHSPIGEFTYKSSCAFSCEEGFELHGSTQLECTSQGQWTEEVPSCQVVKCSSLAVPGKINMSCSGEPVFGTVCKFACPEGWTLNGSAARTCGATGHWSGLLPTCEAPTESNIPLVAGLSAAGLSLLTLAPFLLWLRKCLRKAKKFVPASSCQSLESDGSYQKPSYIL
Sequence of Tumor necrosis factor (Homo sapiens) (P01375 whole entry, looked up): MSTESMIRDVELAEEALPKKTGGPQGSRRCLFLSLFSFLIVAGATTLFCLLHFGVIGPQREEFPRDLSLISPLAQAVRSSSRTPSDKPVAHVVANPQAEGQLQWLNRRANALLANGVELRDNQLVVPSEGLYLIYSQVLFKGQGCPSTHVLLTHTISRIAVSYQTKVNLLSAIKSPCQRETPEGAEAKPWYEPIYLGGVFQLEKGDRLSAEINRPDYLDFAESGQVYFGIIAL

Consider `CC(C)(C)C(=O)CCl`, for which the AC50 in test [1] is 20 µM (active); in test [2], 16.9 µM (active); in test [6], 25.7 µM (active); in [11], 33.9 µM (active); in test [14] it was 27 µM (active); in test [15] it was 8.75 µM (active). In addition, the figures for the AC50 in test [18] and in test [19] were 9.22 µM (active) and 23.1 µM (active), respectively. Moreover, the outcome in test [3], in test [4], in test [5], in [7], in test [8] and in test [9] was inactive. In addition, the result in test [10], in test [12], in [13], in test [16] and in [17] was inactive.
Consider `c1ccc(Nc2ccc3ccccc3c2)cc1`, for which the concentration at half-maximal activity (AC50) in test [1] is 34.8 µM (active); in test [2], 23.6 µM (active); in test [3], 8.8 µM (active); in test [4], 30 µM (active); in test [6] it was 29.5 µM (active); in test [7] it was 20 µM (active). Moreover, the AC50 in test [12] was 20 µM (active). Also, the outcome in test [5], in test [8], in test [9], in test [10], in test [20] and in test [11] was inactive. Moreover, the result in test [13], in test [14], in test [15], in test [16], in [17] and in [18] was inactive. For the same compound, in test [19], the result was inactive.
As to `O=S(=O)(c1ccccc1)c1ccccc1`, the outcome in test [1], in test [2], in [3], in test [4], in test [5] and in test [6] was inactive. Besides, the outcome in test [7], in test [8], in test [9], in test [10], in test [20] and in test [11] was inactive. Moreover, the outcome in test [12], in test [13], in test [14], in test [15], in test [16] and in [17] was inactive. Besides, the outcome in [18] and in test [19] was inactive.
As to `COC(C)(C)CCC[C@H](C)C/C=C/C(C)=C/C(=O)OC(C)C`, the AC50 was 28.8 µM (active) in test [1]; 26 µM (active) in [2]; 37.4 µM (active) in test [3]; 31.6 µM (active) in test [6]; 20 µM (active) in [7]; 35.3 µM (active) in test [10]. The AC50 in test [20] was 33.5 µM (active); in [11], 36.4 µM (active); in [13], 32.7 µM (active); in test [14] it was 30.4 µM (active); in [15], 18 µM (active); in test [16], 20 µM (active). Also, the AC50 in [18] was 29.7 µM (active); in test [19], 28.6 µM (active). Further, the outcome in test [4], in test [5], in test [8], in [9], in test [12] and in [17] was inactive.
In the case of `Nc1ccc(-c2ccc(N)c(N)c2)cc1N`, the result in test [1], in test [2], in test [3], in [4], in test [5] and in [6] was inactive. Moreover, the result in test [7], in test [8], in test [9], in test [10], in test [20] and in test [11] was inactive. Besides, the result in test [12], in test [13], in test [14], in test [16], in test [17] and in [18] was inactive. The outcome in [19] was inactive. The concentration at half-maximal activity (AC50) in test [15] is 12.7 µM (active).
For `CC(C)CCCCCCCOP(=O)(Oc1ccccc1)Oc1ccccc1`, the AC50 is 11.2 µM (active) in [1]; 10.1 µM (active) in test [2]; 5.61 µM (active) in [3]; 32.6 µM (active) in test [4]; 20 µM (active) in test [5]; 25.1 µM (active) in test [6]. The AC50 in [7] was 28 µM (active); in test [10], 23 µM (active); in [11], 27.3 µM (active); in test [12], 13.6 µM (active); in test [13], 30.4 µM (active); in test [14], 25.9 µM (active). Moreover, the AC50 was 16.7 µM (active) in [15]; 20 µM (active) in [16]; 35 µM (active) in test [17]; 31 µM (active) in test [18]; 15.8 µM (active) in test [19]. Besides, the result in test [8], in test [9] and in test [20] was inactive.

For the origin of these results see PubChem BioAssay (EPA / NIEHS).
